High-throughput results (PubChem BioAssay)
MmCpn inh – Inhibitors of TCP-1 ring complex (TRiC) of Methanococcus maripaludis (MmCpn): qHTS | purified Mm-Cpn ATPase, ADP Transcreener TR-FRET | Potency, µM (titrated, usually from 76.9 µM), for inactives: at the highest dose activity, negative = inhibition, most hits filed as inhibitors | hit rate 0.031% among 330,000; active = well fitted curve in the direction sought with a large enough effect; inconclusive = small, poorly fitted or top-dose-only effect, or another doubt; inactive = no such curve, though single readings can be large; an effect the other way counts as inactive or inconclusive; also: potency is read from the fitted curve at half-maximal effect; % is scaled to controls: 0 for no effect and ±100 for the full control effect; nearly all actives have a fitted effect of over 80% in size
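Compound-treated chaperonin, 25 nM final, turns over 10 uM ATP at 37°C for 30 min following a 10 min preincubation; ADP generated competes with ADP-d2 for Eu-cryptate antibody, lowering FRET.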
Rango dissoc inh – qHTS Assay for Inhibitors of RanGTP induced Rango (Ran-regulated importin-beta cargo) - Importin beta complex dissociation; hit rate 0.071% among 340,000; Potency, µM (titrated, usually from 46.1 µM), for the others: at the top dose activity change, negative = inhibition; Snurportin-1 (Homo sapiens) + GTP-binding nuclear protein Ran (Homo sapiens) + Importin …; Biochemical FRET Rango-importin beta, RanGTP-induced dissociation; also: potency is read from the fitted curve at half-maximal effect; % of control where 0% means no effect; nearly all actives have a fitted effect of over 45% in size
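Rango FRET biosensor (snurportin-1 IBB flanked by N-terminal EYFP and C-terminal CFP10) at 0.1 uM, with 0.25 uM importin beta in PBS, 1mM DTT, 0.02% Tween-20, 0.1% BSA. 0.6 uM Ran, 2mM GTP and 0.2 uM RCC1 were then added for 45 min at room temperature. Inhibition read as loss of FRET rise.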
Rango-impB inh – qHTS Assay for Inhibitors of Rango (Ran-regulated importin-beta cargo) - Importin beta complex formation; hit rate 0.031% among 340,000; Rango CFP/YFP FRET sensor + importin beta, 45 min; Potency, µM (top dose mostly 92.2 µM), for the others: top-dose inhibition of complex formation;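 also: potency is read from the fitted curve at half-maximal effect; 0% = DMSO wells and 100% = buffer wells lacking importin beta; nearly all actives have a fitted effect of over 15% in size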
Target sequence (Q14974 whole entry, looked up): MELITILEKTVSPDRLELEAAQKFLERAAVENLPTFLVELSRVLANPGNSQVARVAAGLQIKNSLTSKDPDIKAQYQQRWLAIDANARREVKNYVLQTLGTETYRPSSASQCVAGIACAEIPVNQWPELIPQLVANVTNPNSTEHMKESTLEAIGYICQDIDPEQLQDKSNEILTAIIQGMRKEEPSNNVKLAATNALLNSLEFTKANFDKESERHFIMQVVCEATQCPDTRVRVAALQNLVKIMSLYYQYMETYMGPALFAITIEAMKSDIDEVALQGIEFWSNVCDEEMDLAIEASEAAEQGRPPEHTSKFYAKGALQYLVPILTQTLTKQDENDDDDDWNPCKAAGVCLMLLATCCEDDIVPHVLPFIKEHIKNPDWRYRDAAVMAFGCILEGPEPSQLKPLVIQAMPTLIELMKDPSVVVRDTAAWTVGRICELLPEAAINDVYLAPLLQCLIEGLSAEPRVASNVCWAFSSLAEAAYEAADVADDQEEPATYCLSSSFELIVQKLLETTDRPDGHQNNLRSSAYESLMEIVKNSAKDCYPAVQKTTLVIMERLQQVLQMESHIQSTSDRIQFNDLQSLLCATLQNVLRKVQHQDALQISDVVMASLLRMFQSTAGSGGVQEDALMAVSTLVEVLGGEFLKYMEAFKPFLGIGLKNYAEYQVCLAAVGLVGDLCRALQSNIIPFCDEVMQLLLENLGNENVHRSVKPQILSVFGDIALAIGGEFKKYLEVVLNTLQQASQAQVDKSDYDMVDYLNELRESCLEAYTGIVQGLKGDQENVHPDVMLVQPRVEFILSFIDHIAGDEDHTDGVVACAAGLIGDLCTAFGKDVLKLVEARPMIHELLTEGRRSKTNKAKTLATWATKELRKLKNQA
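FRET biosensor Rango (snurportin 1 IBB between N-terminal EYFP and C-terminal Cerulean), 50 nM in PBS/1 mM DTT/0.02% Tween-20/0.1% BSA, preincubated 5 min RT with compound; 0.125 microM importin beta added, 45 min RT, CFP/YFP FRET ratio read.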
CCT chaperon mod – High-Throughput Screening for Modulators of Cytosolic Chaperonin Activity; purified chaperonin ATPase assay, HTRF ADP detection, 30 min; activity change, % (test concentration not listed), hits read low; hit rate 0.3% among 360,000; AID 651819, 2012; in the data active = activity change below about -30%; also: % is scaled to controls: 0 for no effect and ±100 for the full control effect
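TRiC (40 or 20 nM final, by batch activity) in 30 mM Tris pH 7.4, 100 mM KCl, 5 mM MgCl2, 1 mM DTT was treated with compound at 76 uM single dose, then 10 uM ATP, 30 min at 37 °C. ADP was read by HTRF Transcreener.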
a7 integrin act – qHTS for Activators of Integrin-Mediated Alleviation for Muscular Dystrophy | hit rate 0.064% among 350,000 | AID 624291, 2012 | alpha7betagal myoblasts, beta-gal FDG fluorescence, 48 h | Potency, µM (series often up to 38.3 µM), without a hit: at the top dose activation, hits mostly activators; active = well fitted curve in the direction sought with a large enough effect; inconclusive = small, poorly fitted or top-dose-only effect, or another doubt; inactive = no such curve, though single readings can be large; an effect the other way counts as inactive or inconclusive;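 also: potency is read from the fitted curve at half-maximal effect; 100% = response of the positive control SU9516; nearly all actives have a fitted effect of over 60% in size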
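alpha7betagal+/- myoblasts (passage 13, 250/well) treated 48 h at 37C with compounds at 1:260 dilution of DMSO stock. Lysed, then beta-galactosidase activity read as FDG fluorescence (ex 480/em 540) after 30 min, with pre-read for autofluorescence.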
* hit, by the source's call. Sampled rows, rich in hits. Any-hit rate of the full collection: about 0.51%. Unless noted, calls follow the shape of the full dose curve.

Screening Cc1cc2nc3ccc(N(C)C)cc3nc2cc1N returned Rango dissoc inh -14%, Rango-impB inh 26%, CCT chaperon mod -40* and a7 integrin act -21%.
For NC(=O)CSc1nnc(-c2cccc(S(=O)(=O)N3CCCCC3)c2)o1 the results were MmCpn inh -2%, Rango dissoc inh -4%, Rango-impB inh 1%, CCT chaperon mod -57* and a7 integrin act 14%.
For COc1cccc(CCOC(=O)c2c(-c3ccsc3)oc3c2C(OC(C)=O)CCC3)c1 (stereo not drawn) the results were CCT chaperon mod 0.
CC(NC(=O)Cn1cnnn1)C12CC3CC(CC(C3)C1)C2 (stereo not drawn) was read as MmCpn inh 2%, Rango dissoc inh -1%, Rango-impB inh 1%, CCT chaperon mod -91* and a7 integrin act 12%.
Cc1ccc(/C=N/N2CCN(C3c4ccccc4-c4ccccc43)CC2)s1 was read as MmCpn inh 0%, Rango dissoc inh -20%, Rango-impB inh inconclusive, CCT chaperon mod -56* and a7 integrin act -22%.
For CC(=O)NCCNc1nc2cc(-c3ccccc3CO)sc2c(=O)n1C the results were CCT chaperon mod 0.
`CCCNC(=O)C1(C)CCN1C(=O)c1ccc(C(C)(C)C)cc1` (stereo not drawn) gave CCT chaperon mod 0.
`Cc1csc2nc(O)c(C(=O)NC3CCCCCC3)c(=O)n12` gave MmCpn inh -3%, Rango dissoc inh -2%, Rango-impB inh 4%, CCT chaperon mod -35* and a7 integrin act -5%.
Screening CNc1cc(-c2cnn(CC(C)C)c2)ncn1 returned CCT chaperon mod 0.
`O=C(CSc1nnc(-c2ccncc2)o1)Nc1cc(F)ccc1F` gave MmCpn inh 0%, Rango dissoc inh -4%, Rango-impB inh 3%, CCT chaperon mod -119* and a7 integrin act 4%.
`CCOCCCn1c(SCC(=O)NC2CCCCC2)nc2ccccc2c1=O` gave CCT chaperon mod -86* and a7 integrin act 19%.
COC(=O)[C@]12CCCCC=C1N(CCC1=CCCCC1)C(=O)[C@H](CC(=O)NCCCN1CCCC1=O)C2 was read as CCT chaperon mod -7.
`O=S(=O)(c1cccc(-c2nnco2)c1)N1CCCC1` gave MmCpn inh -1%, Rango dissoc inh -9%, Rango-impB inh -4%, CCT chaperon mod 2 and a7 integrin act -9%.
Screening O=S(=O)(c1ccc2[nH]c3c(c2c1)CCCC3)N1CCCCC1 returned MmCpn inh -1%, Rango dissoc inh 15%, Rango-impB inh inconclusive, CCT chaperon mod -73* and a7 integrin act -13%.
COc1ccc(NC(=O)c2sc(=O)n(Cc3cccc(C(F)(F)F)c3)c2C)cc1OC was read as CCT chaperon mod 3.
For CCN(C(=O)COC(=O)/C(=C/c1ccccc1)n1nnnc1C)C1CCCCC1 the results were MmCpn inh -1%, Rango dissoc inh -13%, Rango-impB inh inconclusive, CCT chaperon mod -88* and a7 integrin act -40%.
For Fc1ccc(OCc2cc(-c3ccccc3)no2)cc1 the results were MmCpn inh -1%, Rango dissoc inh inconclusive, Rango-impB inh 1%, CCT chaperon mod -1 and a7 integrin act -10%.
`CC1CCCC(NC(=O)COC(=O)c2ccc([N+](=O)[O-])o2)C1C` (stereo not drawn) gave MmCpn inh 1%, Rango dissoc inh 1%, Rango-impB inh -1%, CCT chaperon mod -64* and a7 integrin act 5%.
For Cc1cc(-c2ccccc2)nc(SCC(=O)c2cccc([N+](=O)[O-])c2)n1 the results were MmCpn inh 0%, Rango dissoc inh 1%, Rango-impB inh -1%, CCT chaperon mod 0 and a7 integrin act -3%.
NC(=O)C1CCN(c2nc(-c3ccc(Cl)cc3)cs2)CC1 was read as MmCpn inh -2%.
Screening CCOC(=O)c1c(NC(=O)CSc2nnc(-c3ccco3)o2)sc(C(C)=O)c1C returned Rango dissoc inh -11%, Rango-impB inh -4%, CCT chaperon mod -60* and a7 integrin act -9%.
Screening CCOC(=O)[C@]12CCC=C1N(Cc1ccccc1)C(=O)[C@H](CC(=O)N1CCOCC1)C2 returned CCT chaperon mod 0.
For CCCCCCN1C[C@@H](n2cc(C3CC3)nn2)[C@H](O)C[C@@H]1c1ccc(OC)cc1 the results were CCT chaperon mod -1 and a7 integrin act 3%.
For COc1nccnc1NS(=O)(=O)c1ccc(NC(=S)NC(=O)c2ccc(F)cc2)cc1 the results were MmCpn inh 0%, Rango dissoc inh -15%, Rango-impB inh -1%, CCT chaperon mod 2 and a7 integrin act -21%.
`Cc1nc2ccc(NC(=O)c3ccc(N4C(=O)CCC4=O)cc3)cc2s1` gave MmCpn inh -3%, Rango dissoc inh 0%, Rango-impB inh 0%, CCT chaperon mod 2 and a7 integrin act 0%.
COc1c2ccccc2nn1C(C)C was read as CCT chaperon mod 0.
`O=C(Cn1cc(C(F)(F)F)ccc1=O)N/N=C/c1ccc(Cl)c(Cl)c1` gave MmCpn inh 2%, Rango dissoc inh -6%, Rango-impB inh 0%, CCT chaperon mod 1 and a7 integrin act 7%.
C/C(=N\NC(=O)c1cc(C)oc1C)c1ccc2ccccc2c1 was read as MmCpn inh -1%, Rango dissoc inh 4%, Rango-impB inh -4%, CCT chaperon mod 0 and a7 integrin act 8.9µM*.
For O=C(Cn1cccc1C(=O)c1ccccc1)NCCCc1ccccc1 the results were MmCpn inh 2%, Rango dissoc inh 2%, Rango-impB inh 1%, CCT chaperon mod -3 and a7 integrin act 4µM*.
